We go through eleven compounds from PubChem BioAssay AID624305 (National Center for Advancing Translational Sciences (NCATS), 2012).

SMILES strings stand for the structures. Records with an inconclusive call do not appear. Values without a mark were called inactive. Activity calls are given as the source filed them. Calls come from the whole dose curve; as a rule, active = well fitted activation curve with a large enough effect; inconclusive = small, poorly fitted or top-dose-only effect; inactive = no such curve, though single readings can be large or run the other way.
Potency is the fitted concentration of half-maximal effect.

This assay can be described thus: qHTS assay for re-activators of p53 using a Luc reporter: Hit Validation. For activation: 0% is about no effect. Note: nearly all actives have a fitted effect of over 75% in size. The settings on record: p53-responsive luciferase reporter cells, luminescence; series mostly up to 46.1 µM; activation: at the top concentration. An excerpt:
The p53 tumor suppressor plays a key role in suppression of tumorigenesis and in human carcinogenesis. It is frequently found inactivated in human cancers, mainly by point mutation. These point mutations are found in a wide variety of human cancers and a majority of them affect the DNA binding domain of the protein. The point mutations either alter native p53 conformation or abolish DNA contact. Additionally, cancer cells with p53 mutations are more resistant to chemo-radiation therapies.
In order to find activators to reactivate this important protein, a cell-based screen for p53-dependent luciferase-reporter expression was developed. A p53-null H1299 lung cancer cell line was stably co-transfected with a temperature sensitive p53 mutant, p53-A138V, and a p53-responsive BP100-luciferase reporter. This cell model has previously been characterized in a gene chip profiling experiment for p53 activation. By lowering the culture temperature from 37 deg C (mutant p53 conformation) to 32 deg C (w.t. p53 conformation), a 30-60 fold increase in activation of luciferase activity is observed. At assay temperate, 37 deg C, basal reporter expression is very low and after the addition of detection reagent, a luminescent read-out is carried out. This is the hit validation assay, confirming the hits identified from the primary screen.
NIH Chemical Genomics Center [NCGC]
NIH Molecular Libraries Probe Production Centers Network [MLPCN]
Assay Provider (PI): Yi Sung, University of Michigan at Ann Arbor
5ul of 1000 cells per well are dispensed in all wells except column 4, into white solid-bottom TC-treated Kalypsys plates. The cells are kept in Opti-MEM and supplemented with 10% FBS and dispensed using a Multidrop (Thermo). Then using the Kalypsys pin-tool, 23nl of compounds are pinned. The compounds are starting concentration at 10mM, with 1:5 dilution, 4 points, and the control compound nocodazole is pinned in column 1 at 25mM, 1:3 dilution, in duplicate, 25mM nocodazole is pinned in column 2. Please note, all concentrations are working concentrations. 5ul of 1pM purified luciferase enzyme is dispensed using the Kalypsys dispenser in column 4. Plates are incubated for 24 hrs at 37 deg C, 5% CO2, and 95% humidity. Then 4ul of the detection reagent Amplite (ABD Bioquest) is added using the Kalypsys dispenser. Plates are incubated for 10 min at ambient room temperature and are then read on the ViewLux (Perkin Elmer) using a clear filter for a luminescent read-out.
For orientation: In qHTS, concentration-response curves come from the screen itself.
For `COc1ccc(CN2CCNCC2)cc1`, the “activation” value was 19.8%.

With `O=C(c1cc2c(s1)CCCC2)N1CCC2(CC1)OCCO2`, the “activation” value is 33.3%.

Consider `COC(=O)C1=C(c2ccc(F)cc2OCc2ccccc2)C[C@@H]2CC[C@H]1N2C(=O)NCCOc1ccc(OC)cc1`, for which the “activation” value was -22.9%.

For `COC(=O)C1=C(c2cccc(C#N)c2)C[C@@H]2CC[C@H]1N2C(=O)NC1CC1`, the “activation” value was 16.7% [at 46.1 µM, H1299 line expressing heat-sensitive Ala138Val p53].

Consider `O=C(N/N=C/c1c(O)n(Cc2ccccc2)c(=O)[nH]c1=O)c1ccccc1`, for which the activation is -38.5% [at 9.22 µM].

As for `Cc1cc(N2C(=O)C3CCCN3C2c2sccc2C)no1` (stereo unspecified), the “activation” value is -20.3% [at 46.1 µM, H1299 line expressing heat-sensitive Ala138Val p53].

Consider `Nc1c(C(=O)NCc2ccco2)c2nc3ccccc3nc2n1Cc1ccc(F)cc1`, for which the “activation” value was -6.25% [at 46.1 µM, H1299 line expressing heat-sensitive Ala138Val p53].

For the compound `COc1ccc(NC(=O)C2C3CCC(O3)C2C(=O)O)c(OC)c1` (stereo unspecified), the “activation” value is 2.6%.

For the compound `O=C(N/N=C/c1c(O)n(C2CC2)c(=S)[nH]c1=O)c1ccccc1`, the “activation” value is -9.38%.

As for `Nc1ccccc1N=Cc1c(O)n(CCC2=CCCCC2)c(=O)[nH]c1=O`, the “activation” value was 12.5%.

Consider `N=C1c2ccccc2CN1CC(=O)c1ccccc1`, for which the Potency is 20.6 µM (active).
